Only some compounds are listed: those with a hit (about 1.5% of all), similar ones and a draw of the others.
FEN1 inh: inhibitors of human flap endonuclease 1; AID 588795; Recombinant FEN1 flap cleavage, fluorescence, 15 min; 390,000 tested, 0.35% active; P39748; Potency, µM (doses to about 114 µM), without a hit: at the highest dose activity change, negative = inhibition, hits mostly inhibitors; also: potency is read from the fitted curve at half-maximal effect; nearly all actives have a fitted effect of over 65% in size
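Enzyme 10 nM, 15 min RT preincubation with compound; start with substrate 50 nM final; reads at 0 and 15 min; qHTS titration, four-parameter Hill fit.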
BLM inh: blocks DNA unwinding by human BLM helicase. P54132. recombinant BLM DNA unwinding, fluorescence dequenching. Potency, µM (series often up to 56.1 µM), inactives show at the highest dose activity change, negative = inhibition, most hits filed as inhibitors. 350,000 tested, 0.2% active;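 also: potency is read from the fitted curve at half-maximal effect; plate controls were vehicle for no effect and no enzyme for full effect; nearly all actives have a fitted effect of over 35% in size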
PI5P4Ka inh: inhibitors of human PI5P4K alpha; P48426; PI5P4Kalpha enzyme, ADP-Glo luminescence, 60 min; active compounds read low; max response, %; 330,000 tested, 1.2% active; AID 652105; active = max response of -50% or lower; inconclusive = between -30% and -50%; inactive = -30% or higher; also: value at the top dose of about 77 µM
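Single end-point luminescence (ADP-Glo) quantified ADP from PI5P4Kalpha turnover; ATP 5 microM final, 1 h at RT, 0.1% CHAPS and 0.28 mM EGTA in HEPES pH 7.4.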
GCN5L2 inh: inhibitors of human GCN5L2 histone acetyltransferase. GCN5L2 HAT assay, ThioGlo1 CoA-SH fluorescence. AID 504327. 390,000 tested, 0.21% active. Potency, µM (top dose mostly 58.9 µM), without a hit: at the highest dose activity change, negative = inhibition, hits mostly inhibitors. Q92830; also: potency is read from the fitted curve at half-maximal effect
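Preincubate 20nM GCN5L2 with compound 15 min, RT → add 50uM ThioGlo1 + 75uM H3(1-25) + 70uM acetyl-CoA → read fluorescence 0 and 20 min. Primary qHTS; fluorescent artifacts likely.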
APE1 inh: APE1 (human) endonuclease inhibition; Potency, µM (titrated, usually from 65.8 µM), inactives show at the highest dose activity change, negative = inhibition, most hits filed as inhibitors; P27695; AID 2517; 350,000 tested, 0.35% active; recombinant APE1, TAMRA/BHQ-2 abasic DNA cleavage fluorescence;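 also: potency is read from the fitted curve at half-maximal effect; plate controls were vehicle for no effect and reference inhibitor for full effect; nearly all actives have a fitted effect of over 55% in size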
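APE1 at 0.75 nM final was preincubated with compound 15 min at room temperature, then 50 nM double-stranded THF abasic-site substrate (5'-TAMRA/3'-BHQ-2) was added. Fluorescence (ex 525/em 598 nm) was read kinetically; third-minus-first read gave activity.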
RECQ1 inh: RECQ1 (human) helicase inhibition; RECQ1 DNA unwinding, red fluorescence kinetic read; P46063; Potency, µM (titrated, usually from 57.3 µM), inactives show at the top dose activity, negative = inhibition, hits mostly inhibitors; 240,000 tested, 0.54% active;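 also: potency is read from the fitted curve at half-maximal effect; plate controls were vehicle for no effect and no enzyme for full effect; nearly all actives have a fitted effect of over 30% in size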
Target sequence (P46063 whole entry, looked up): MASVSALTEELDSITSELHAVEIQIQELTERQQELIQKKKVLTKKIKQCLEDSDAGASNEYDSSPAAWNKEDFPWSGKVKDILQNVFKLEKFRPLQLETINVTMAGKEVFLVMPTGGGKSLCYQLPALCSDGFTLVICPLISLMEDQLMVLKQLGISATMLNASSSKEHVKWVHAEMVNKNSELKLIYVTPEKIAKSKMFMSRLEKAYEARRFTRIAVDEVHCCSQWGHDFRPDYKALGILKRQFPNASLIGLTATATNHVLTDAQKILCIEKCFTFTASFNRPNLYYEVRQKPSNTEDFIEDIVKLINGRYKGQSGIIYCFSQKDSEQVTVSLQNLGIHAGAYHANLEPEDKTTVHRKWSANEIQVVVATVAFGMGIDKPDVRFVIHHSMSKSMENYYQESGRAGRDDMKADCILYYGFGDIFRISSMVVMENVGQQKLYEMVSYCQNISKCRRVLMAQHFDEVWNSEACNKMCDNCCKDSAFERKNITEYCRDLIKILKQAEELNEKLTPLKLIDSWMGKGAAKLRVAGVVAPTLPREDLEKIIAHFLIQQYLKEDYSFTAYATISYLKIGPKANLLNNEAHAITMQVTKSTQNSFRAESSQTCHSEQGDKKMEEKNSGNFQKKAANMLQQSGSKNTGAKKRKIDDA
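RECQ1T1 50 nM; forked duplex (20 bp + 30-nt ss tails) 200 nM, ATP 2 mM final; pH 8.0, 2 mM MgCl2, 2.5 ug/ml poly(dI-dC); 15 min compound preincubation; discontinuous kinetic read over 2 h at RT.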
The depositor's hits bear a star; i = inactive; u = inconclusive; x = no result shown; [ ] = remark or other dose. Unless noted, calls follow the shape of the dose curve; as a rule, active = well fitted curve in the direction sought with a large enough effect; inconclusive = small, poorly fitted or top-dose-only effect, or another doubt; inactive = no such curve, though single readings can be large; an effect the other way counts as inactive or inconclusive. Unless noted, % is scaled to controls: 0 for no effect and ±100 for the full control effect.

SMILES | FEN1 inh | BLM inh | PI5P4Ka inh | GCN5L2 inh | APE1 inh | RECQ1 inh
Cc1nc(Nc2nc(CSc3nc4ccccc4[nH]3)cc(=O)[nH]2)nc2ccccc12 | 3.2% | -5.2% | -4.9 | -1.4% | -2.4% | -0.7%
Cc1cc(-c2nc3ncccc3o2)ccc1NC(=O)c1ccc([N+](=O)[O-])o1 | u | x | -58.2* | x | x | x
CCCN(CCC)CCNC(=O)c1cc2c(-c3ccc(Cl)cc3)nn(C)c2s1 | u | 184.1% | 3.1 | 5.5% | -11.9% | x
CO[C@@H]1[C@@H](OC2OC(C)C(OC3CC(C)(O)C(OC(=O)CC(C)C)C(C)O3)C(N(C)C)C2O)[C@@H](CC=O)C[C@@H](C)C(=O)/C=C\C2O[C@H]2C[C@@H](C)OC(=O)C[C@H]1OC(C)=O (stereo partly drawn) | -15.1% | 2.9% | x | -3.4% | x | x
CN(C)c1ccc(/C=C/c2cccc3cc4ccccc4nc23)cc1 | 79.4µM* | x | x | x | x | x
O=S(=O)(O)c1ccc2c(N=Nc3ccc(S(=O)(=O)O)c4ccccc34)c(O)c(S(=O)(=O)O)cc2c1 | 10µM* | -2.3% | x | -8.8% | x | x
CC[C@H](C)[C@H]1O[C@]2(CC[C@@H]1C)C[C@@H]1C[C@@H](C/C=C(\C)[C@@H](O[C@H]3C[C@H](OC)[C@@H](O[C@H]4C[C@H](OC)[C@@H](O)[C@H](C)O4)[C@H](C)O3)[C@@H](C)/C=C/C=C3\CO[C@@H]4[C@H](O)C(C)=C[C@@H](C(=O)O1)[C@]34O)O2 | x | x | x | x | 9.7% | x
O=C(COc1ccccc1Cl)Nc1ccccc1C(=O)Nc1cccc(C(=O)O)c1 | -5.6% | 2.0% | -2.5 | 2.4% | 39.3% | x
C=C(/C=C/c1ccc(N(C)C)cc1)c1nc2ccccc2s1 | 25.1µM* | x | x | x | x | x
Cc1ccc(N=Cc2cc3c(cc2[N+](=O)[O-])OCO3)cc1[N+](=O)[O-] | -2.9% | x | -64.5* | x | x | x
COc1ccccc1/C=C/c1cncc(/C=C/c2ccccc2OC)c1 | -9.3% | x | x | x | x | x
O=C([O-])[C@@H]1[O][Sb+]([O][Sb+]2[O][C@H]([C@H](O)CO)[C@H](O)[C@H](C(=O)[O-])[O]2)[O][C@H]([C@H](O)CO)[C@@H]1O | x | -9.5% | x | 30.6% | -3.5% | -12.9%
Cc1ccc(C)c(N=Cc2cc3c(cc2[N+](=O)[O-])OCO3)c1 | 5.4% | u | -19.4 | -12.4% | 0.4% | 6.6%
N=C(N)SCc1cccc2c(=O)cc(-c3ccccc3)oc12 | 50.1µM* | x | x | x | x | x
C[C@H]1Cc2c(-c3ccccc3)nc3c(c2CO1)CN(C(=O)C1CCCCC1)CC3 | x | -1.1%[12.4 µM] | x | x | -1.6%[12.4 µM] | i[11.5 µM]
NNC(=O)c1ccc(C(=O)N(c2ccccc2)c2ccccc2)cc1 | 7.5% | x | x | x | x | x
O=C(NC1CCCCC1)C(c1ccccc1F)n1c(=O)c(-c2ccco2)nc2ccccc21 (stereo not drawn) | x | x | -68.5* | x | x | x
CN(C)CCNC(=O)c1cccc2nc3c(ccc4ccccc43)nc12 | 12.6µM* | x | 20.8 | x | x | x
Cc1cc(O)c(C(=O)/C=C/c2cccc([N+](=O)[O-])c2)c(=O)o1 | -8.5% | -19.8% | -85.9* | u | -1.7% | u
Oc1cccc(Nc2nc(O)c(/C=C3\C=Nc4ccccc43)s2)c1 | -18.2% | -24.6% | -101.6* | -4.1% | -4.6% | -21.3%
N#Cc1c(-c2ccc3ccccc3c2)no[n+]1[O-] | x | x | x | x | -7.8% | x
COc1ccc(OC)c(C(Cc2ccnc3ccccc23)Cc2ccnc3ccccc23)c1 | -9.1% | x | x | x | x | x
Cc1cccc(OCC(=O)NC(Cc2ccccc2)C(=O)O)c1 (stereo not drawn) | -3.3% | 1.7% | 7.2 | 0.8% | 14.4% | -1.3%
COc1ccc(Br)cc1/C=N/NC(=O)c1cc(OC)c(OC)c(OC)c1 | -1.9% | -0.9% | 1.7 | -5.3% | -5.9% | -0.6%
CN(C)CCCNC(=O)c1ccccn1 | -6.2% | -0.9% | x | -4.0% | -0.5% | i
O=c1c(O[C@H]2O[C@@H](CO)[C@H](O)[C@@H](O)[C@@H]2O)c(-c2ccc(O)cc2)oc2cc(O)cc(O)c12 | 4.3% | x | -11.6 | -6.7% | 21.2µM* | x
O=C(CSc1nnc2[nH]c(=O)cc(-c3ccccc3)n12)Nc1cc(C(F)(F)F)ccc1Cl | -20.6% | -1.7% | x | -9.3% | x | x
CC(=O)NC1C(=O)N(CCN2CCOCC2)c2ccc(F)cc21 (stereo not drawn) | 50.1µM* | -5.3% | 5.6 | -3.4% | 6.6% | x
COC(=O)C1=C(C(=O)OC)[C@@H]2N(C)c3ccccc3[C@@]23C[C@@H](C(=O)OC)N(S(=O)(=O)c2ccc(OC)cc2)C3=N1 | x | -2.0%[12.4 µM] | x | x | -10.1%[12.4 µM] | -12.0%[11.5 µM]

From PubChem
